Results filed as inconclusive are left out. A number with no mark means an inactive call. Calls of active or inactive are those of the source. The call rests on the fitted dose curve; in most records, active means well fitted cell-killing curve with a large enough effect; inconclusive means small, poorly fitted or top-dose-only effect, or effect the other way; inactive means no such curve, though single readings can be large or run the other way.
Test: Quantitative High-Throughput drug screen in 47 multiple myeloma cell lines against the NCATS MIPE library collection: EJM_DSMZ cell viability assay (AID 1918926; further: nearly all actives have a fitted effect of over 30% in size;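 on viability, % of control: 100% = DMSO-only wells and 0% = media-only wells without cells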)
Conditions: EJM myeloma cell viability, CellTiter-Glo ATP, 48 h; series mostly up to 45.8 µM; viability, % of control: at the top concentration
In short: (§1)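 Relative luminescence from CellTiter-Glo served as the viability signal, referenced to DMSO-treated (100%) and cell-free medium (0%) controls. Treatment lasted 48 hours at 37C with 500 cells per well.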
Potency means the concentration at half of the fitted maximal effect.

Row | SMILES | viability, % of control [%] | Potency
1 | O=S(=O)(F)Cc1ccccc1 | 102 | 
2 | Cc1c(C(=O)Nc2cccc(C(F)(F)F)c2)cc(-c2ccccc2)n1CCCN1CCOCC1 |  | 18700 nM (active)
3 | CN(C)[C@@H]1C(=O)C(C(N)=O)=C(O)[C@@]2(O)C(=O)C3=C(O)c4c(O)cccc4[C@@](C)(O)[C@H]3[C@H](O)[C@@H]12 | 82.8 | 
4 | C[C@H]([C@H](O)CCC(C)(C)O)[C@H]1CC[C@@]2(O)C3=CC(=O)[C@@H]4C[C@@H](O)[C@@H](O)C[C@]4(C)[C@@H]3CC[C@]12C | 92.7 | 
5 | CC(=CCCC1=CCC(C2=CC(=O)OC2O)OC1O)CCC1=C(C)CCCC1(C)C (configuration not stated) | 97.1 | 
6 | CCCN1CCO[C@@H]2c3cc(O)ccc3OC[C@@H]21 | 95.5 | 
7 | COc1ccc2c(c1)[C@]13CCCCC1C(C2)N(C)CC3 (some centres not stated) | 108 | 
8 | CCN(CC)C(=O)c1ccc(C2=CC3(CCNCC3)Oc3cccc(O)c32)cc1 | 94.4 | 
9 | CCC(=O)OC1CCC2C3CCC4=CC(=O)CC[C@@]4(C)C3CC[C@]12C (some centres not stated) | 96.9 | 
10 | C[C@@H]1CC[C@H]2[C@@H](C)C(=O)O[C@@H]3O[C@@]4(C)CC[C@H]1[C@]32OO4 | 80.6 | 
11 | O=c1[nH]c2ccccc2n1C1CCN(Cc2ccc(-c3[nH]c4cc5ncnc5cc4nc3-c3ccccc3)cc2)CC1 |  | 20900 nM (active)
12 | C[C@]12COC(=O)C[C@@H]1CC[C@@H]1[C@H]2CC[C@@]2(C)[C@H]1CC[C@]2(C)O | 103 | 
13 | CC(C)N[C@@H]1CCn2c(=O)[nH]c3cccc(c32)[C@@H]1O |  | 14800 nM (active)
14 | c1ccc2c(CN3CCNCC3)cccc2c1 | 113 | 
15 | CC(=O)O[C@@]12CO[C@H]1C[C@H](O)[C@@]1(C)C(=O)[C@H](O)C3=C(C)[C@@H](O)C[C@@](O)([C@@H](OC(=O)c4ccccc4)[C@@H]21)C3(C)C |  | 3320 nM (active)
16 | CC(=O)N(C)c1cccc(-c2ccnc3c(C(=O)c4cccs4)cnn23)c1 | 101 | 
17 | CN(C)NC(=O)CCC(=O)O | 98.7 | 
18 | C[C@@]12OC(=O)[C@]1([C@@H](O)[C@@H]1C=CCCC1)NC(=O)[C@H]2CCCl |  | 18.7 nM (active)
19 | COc1cc([C@@H]2c3cc4c(cc3[C@@H](O)C3COC(=O)C32)OCO4)cc(OC)c1O (some centres not stated) |  | 46.9 nM (active)
20 | CC1(N2CCC(n3c([C@@H]4CCCNC4)nc4ccccc43)CC2)CCCCCCC1 | 80.5 | 
21 | CSCC[C@@H](NC(=O)[C@@H](Cc1ccccc1)NC(=O)CNC(=O)CNC(=O)[C@@H](N)Cc1ccc(O)cc1)C(=O)O | 110 | 
22 | C[C@@H]1O[C@@H](O[C@@H]2C=C3CC[C@@H]4[C@@H](CC[C@]5(C)[C@H](c6ccc(=O)oc6)CC[C@@]45O)[C@@]3(C)CC2)[C@H](O)[C@H](O)[C@H]1O |  | 20.9 nM (active)
23 | O=C(Nc1ccncc1)C(=O)c1cn(Cc2ccc(Cl)cc2)c2ccccc12 |  | 3720 nM (active)
24 | C#C[C@]1(O)C=C[C@@H]2[C@@H]3CCC4=CC(=O)CC[C@@H]4[C@H]3CC[C@@]21CC | 92.6 | 
25 | COc1ccc(CC2NCCc3cc(OC)c(OC)cc32)cc1OC (configuration not stated) | 71 | 
26 | CC=C(C)C(=O)N[C@@H](c1ccccc1)[C@@H](O)C(=O)O[C@H]1C[C@@]2(O)[C@@H](OC(=O)c3ccccc3)[C@@H]3[C@]4(OC(C)=O)CO[C@@H]4C[C@H](O)[C@@]3(C)C(=O)[C@H](OC(C)=O)C(=C1C)C2(C)C | 65.9 | 

Test: Quantitative High-Throughput drug screen in 47 multiple myeloma cell lines against the NCATS MIPE library collection: ARP1_JJKsccF8 cell viability assay (AID 1918928; further: nearly all actives have a fitted effect of over 40% in size)
Conditions: ARP1 myeloma cells viability, CellTiter-Glo ATP, 48 h; series mostly up to 45.8 µM; viability: at the top concentration
In short: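 Luminescence from CellTiter-Glo, taken after 5 min at room temperature, reports cellular ATP as viability. Cells (500 per well) had been treated 48 h at 37 °C with MIPE 4.0 compounds, scaled between DMSO and medium-only controls.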

Row | SMILES | viability [%] | Potency
27 | CCOC(=O)c1c(C(C#N)=CN)c2ccc(Cl)c(Cl)c2n1C | 97 | 
28 | COc1ccc2c(c[n+](C)c3c4cc5c(cc4ccc23)OCO5)c1OC |  | 2960 nM (active)
29 | CO[C@H]1CCC(O[C@H]2C[C@H]([C@]3(C)CC[C@]4(C[C@H](O)[C@@H](C)[C@@H]([C@@H](C)C=C(C)C(=O)[C@H](C)C[C@H](C)C(=O)O)O4)O3)O[C@]3(O[C@@H]([C@H]4O[C@@](O)(CO)[C@H](C)C[C@H]4C)C[C@H]3C)[C@H]2C)O[C@H]1C (some centres not stated) |  | 1180 nM (active)
30 | O=S(=O)(F)Cc1ccccc1 | 84.5 | 
31 | Cc1c(C(=O)Nc2cccc(C(F)(F)F)c2)cc(-c2ccccc2)n1CCCN1CCOCC1 |  | 20900 nM (active)
32 | CC(=CCCC1=CCC(C2=CC(=O)OC2O)OC1O)CCC1=C(C)CCCC1(C)C (configuration not stated) | 70.1 | 
33 | c1ccc2c(CN3CCNCC3)cccc2c1 | 89.2 | 
34 | CSCC[C@@H](NC(=O)[C@@H](Cc1ccccc1)NC(=O)CNC(=O)CNC(=O)[C@@H](N)Cc1ccc(O)cc1)C(=O)O | 109 | 
35 | C#C[C@]1(O)C=C[C@@H]2[C@@H]3CCC4=CC(=O)CC[C@@H]4[C@H]3CC[C@@]21CC | 98.9 | 

Test: Quantitative High-Throughput drug screen in 47 multiple myeloma cell lines against the NCATS MIPE library collection: ARD_JJKsccE7 cell viability assay (AID 1918929;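 on viability: 100% = DMSO-only wells and 0% = media-only wells without cells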)
Conditions: ARD myeloma cell line viability, CellTiter-Glo, 48 h; series mostly up to 45.8 µM; viability: at the top concentration
In short: as §1

Row | SMILES | viability [%] | Potency
36 | CC(C)N(CCNC(=O)CN1CCCC1=O)C(C)C | 93.6 | 
37 | CC[C@@]1(O)C(=O)OCc2c1cc1n(c2=O)Cc2cc3ccccc3nc2-1 |  | 372 nM (active)
38 | COc1ccc2c(c[n+](C)c3c4cc5c(cc4ccc23)OCO5)c1OC |  | 7430 nM (active)
39 | O=S(=O)(CC1CS1)c1ccc(Oc2ccccc2)cc1 (configuration not stated) | 142 | 
40 | CCOP(=O)(OCC)C(C)NC(=O)N(CCCl)N=O (configuration not stated) | 145 | 
41 | C[C@]12CCC(=O)C(O)=C1CC[C@@H]1[C@H]3CCC(=O)[C@@]3(C)CC[C@@H]12 | 113 | 
42 | O=C(N[C@H]1CN2CCC1CC2)c1ccc(Cl)cc1 | 109 | 
43 | COc1ccc2c(c1)CN(C)CC2c1ccc(Cl)c(Cl)c1 (configuration not stated) |  | 10500 nM (active)
44 | CCNC(=O)C[C@@H]1N=C(c2ccc(Cl)cc2)c2cc(OC)ccc2-n2c(C)nnc21 |  | 264 nM (active)
45 | O=S(=O)(F)Cc1ccccc1 | 98.7 | 
46 | Cc1c(C(=O)Nc2cccc(C(F)(F)F)c2)cc(-c2ccccc2)n1CCCN1CCOCC1 |  | 5900 nM (active)
47 | CN(C)[C@@H]1C(=O)C(C(N)=O)=C(O)[C@@]2(O)C(=O)C3=C(O)c4c(O)cccc4[C@@](C)(O)[C@H]3[C@H](O)[C@@H]12 | 111 | 
48 | C[C@H]([C@H](O)CCC(C)(C)O)[C@H]1CC[C@@]2(O)C3=CC(=O)[C@@H]4C[C@@H](O)[C@@H](O)C[C@]4(C)[C@@H]3CC[C@]12C | 111 | 
49 | CC(=CCCC1=CCC(C2=CC(=O)OC2O)OC1O)CCC1=C(C)CCCC1(C)C (configuration not stated) | 133 | 
50 | CCCN1CCO[C@@H]2c3cc(O)ccc3OC[C@@H]21 | 124 | 
51 | COc1ccc2c(c1)[C@]13CCCCC1C(C2)N(C)CC3 (some centres not stated) | 86.9 | 

Row | SMILES | viability [%] | Potency
52 | CCN(CC)C(=O)c1ccc(C2=CC3(CCNCC3)Oc3cccc(O)c32)cc1 | 117 | 
53 | CCC(=O)OC1CCC2C3CCC4=CC(=O)CC[C@@]4(C)C3CC[C@]12C (some centres not stated) | 118 | 
54 | C[C@@H]1CC[C@H]2[C@@H](C)C(=O)O[C@@H]3O[C@@]4(C)CC[C@H]1[C@]32OO4 | 127 | 
55 | O=c1[nH]c2ccccc2n1C1CCN(Cc2ccc(-c3[nH]c4cc5ncnc5cc4nc3-c3ccccc3)cc2)CC1 |  | 18700 nM (active)
56 | CC(C)N[C@@H]1CCn2c(=O)[nH]c3cccc(c32)[C@@H]1O |  | 6620 nM (active)
57 | c1ccc2c(CN3CCNCC3)cccc2c1 | 99.1 | 
58 | CC(=O)O[C@@]12CO[C@H]1C[C@H](O)[C@@]1(C)C(=O)[C@H](O)C3=C(C)[C@@H](O)C[C@@](O)([C@@H](OC(=O)c4ccccc4)[C@@H]21)C3(C)C |  | 2090 nM (active)
59 | CC(=O)N(C)c1cccc(-c2ccnc3c(C(=O)c4cccs4)cnn23)c1 |  | 20900 nM (active)
60 | CN(C)NC(=O)CCC(=O)O | 123 | 
61 | C[C@@]12OC(=O)[C@]1([C@@H](O)[C@@H]1C=CCCC1)NC(=O)[C@H]2CCCl |  | 1 nM (active)
62 | COc1cc([C@@H]2c3cc4c(cc3[C@@H](O)C3COC(=O)C32)OCO4)cc(OC)c1O (some centres not stated) |  | 8.3 nM (active)
63 | CSCC[C@@H](NC(=O)[C@@H](Cc1ccccc1)NC(=O)CNC(=O)CNC(=O)[C@@H](N)Cc1ccc(O)cc1)C(=O)O | 146 | 
64 | C[C@@H]1O[C@@H](O[C@@H]2C=C3CC[C@@H]4[C@@H](CC[C@]5(C)[C@H](c6ccc(=O)oc6)CC[C@@]45O)[C@@]3(C)CC2)[C@H](O)[C@H](O)[C@H]1O |  | 9.3 nM (active)
65 | O=C(Nc1ccncc1)C(=O)c1cn(Cc2ccc(Cl)cc2)c2ccccc12 |  | 41.8 nM (active)
66 | COc1ccc(CC2NCCc3cc(OC)c(OC)cc32)cc1OC (configuration not stated) | 76.1 | 
67 | CC=C(C)C(=O)N[C@@H](c1ccccc1)[C@@H](O)C(=O)O[C@H]1C[C@@]2(O)[C@@H](OC(=O)c3ccccc3)[C@@H]3[C@]4(OC(C)=O)CO[C@@H]4C[C@H](O)[C@@]3(C)C(=O)[C@H](OC(C)=O)C(=C1C)C2(C)C |  | 1 nM (active)

From PubChem BioAssay (NCATS)
